Laboratory results from PubChem BioAssay (Tox21).
The source made the active and inactive calls. Unless noted, calls follow the shape of the dose curve; as a rule, active = well fitted curve in the direction sought with a large enough effect in the repeat runs; inconclusive = weak or mixed curves; inactive = no such curve, though single readings can be large; an effect the other way counts as inactive or inconclusive.

How the values were obtained:
[1] = qHTS assay for small molecules that induce genotoxicity in human embryonic kidney cells expressing luciferase-tagged ATAD5 (AID 651632); also: nearly all actives have a fitted effect of over 15% in size
Procedure, shortened: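 Reporter cells (HEK293T) express luciferase-tagged ATAD5, a protein that accumulates after DNA damage. Treat 16 hr at 37C/5% CO2, add Amplite, wait 30 min at RT, and read luminescence.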

[2] = qHTS assay for small molecules that induce genotoxicity in human embryonic kidney cells expressing luciferase-tagged ATAD5 - cell viability (AID 651634; calls by dose curve; also: nearly all actives have a fitted effect of over 25% in size)
Procedure, shortened: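 Seeding of 2,000 HEK293T ATAD5-luciferase cells per well preceded pin-tool compound transfer. Plates sat 15.5 hr at 37C under 5% CO2, then fluorescence was read after 30 min with CellTiter-Fluor.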

[3] = qHTS assay for small molecule disruptors of the mitochondrial membrane potential - cell viability (AID 720634; calls by dose curve;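 also: human HepG2 liver cancer cells; series mostly up to about 83 µM; nearly all actives have a fitted effect of over 20% in size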)
Procedure, shortened: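 Measuring cytotoxicity alongside mitochondrial potential, the screen quantified ATP by luminescence in HepG2 cells after 1 hr compound incubation and a 30 min room-temperature CellTiter-Glo step.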

[4] = qHTS assay for small molecule disruptors of the mitochondrial membrane potential (AID 720635); also: potency is read from the fitted curve at half-maximal effect
Procedure, shortened: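 Mitochondrial membrane potential tracked with Mito-MPS dye, red aggregates (ex 540/em 590 nm) against green monomers (ex 490/em 535 nm). Compound treatment 1 hr at 37C, dye 30 min in HepG2.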

[5] = qHTS assay to test for compound auto fluorescence at 590 nm (red) in HepG2 cells (AID 720674)
Procedure, shortened: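 1 hr compound incubation on HepG2 cells, 37 C, 5% CO2; plate read ex 540 nm / em 590 nm; intensities reported as Rose Bengal sodium equivalents.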

[6] = qHTS assay to test for compound auto fluorescence at 535 nm (green) in HepG2 cells (AID 720675)
[7] = qHTS assay to test for compound auto fluorescence at 460 nm (blue) in HEK293 cells (AID 720678)
Procedure, shortened: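 Intrinsic compound fluorescence is recorded in live HEK293 cultures after overnight incubation at 37C, 5% CO2, using excitation 405 nm and emission 460 nm. Values are referenced to triamterene.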

[8] = qHTS assay to test for compound auto fluorescence at 590 nm (red) in HEK293 cells (AID 720679)
Procedure, shortened: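 Red autofluorescence, HEK293 cells: 2,000 cells/well; attach 4-5 hr 37C; add 23 nL cpd or DMSO; incubate o/n 37C 5% CO2; read Ex540/Em590; Rose Bengal sodium reference.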

[9] = qHTS assay to test for compound auto fluorescence at 535 nm (green) in HEK293 cells (AID 720680)
[10] = qHTS assay to test for compound auto fluorescence at 460 nm (blue) in HEK293 cell free culture (AID 720681)
Procedure, shortened: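 Blue fluorescence (Ex 405/Em 460 nm, triamterene-equivalent) was read immediately after pin transfer of compound or DMSO into medium (DMEM, 10% FBS) without cells.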

[11] = qHTS assay to test for compound auto fluorescence at 535 nm (green) in HEK293 cell free culture (AID 720682)
Procedure, shortened: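 Green-label autofluorescence (485 nm excitation, 535 nm emission) measured on compound added to cell-free culture medium (DMEM, 10% FBS). Output is expressed relative to fluorescein.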

[12] = qHTS assay to test for compound auto fluorescence at 590 nm (red) in HEK293 cell free culture (AID 720683)
Procedure, shortened: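 Red-channel autofluorescence of compounds in culture medium (DMEM, 10% FBS), no cells, measured at 540/590 nm. Rose Bengal sodium is the reference fluorophore for equivalence.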

[13] = qHTS assay to test for compound auto fluorescence at 590 nm (red) in HepG2 cell free culture (AID 720684)
Procedure, shortened: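 Steps: dispense MEM/10% FBS medium, no cells; pin compound or DMSO vehicle; read red channel, Ex/Em 540/590 nm. Output given as Rose Bengal sodium equivalents.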

[14] = qHTS assay to test for compound auto fluorescence at 460 nm (blue) in HepG2 cell free culture (AID 720685)
Procedure, shortened: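 Compound (23 nL) or DMSO pinned into cell-free MEM with 10% FBS; blue fluorescence read at 405/460 nm excitation/emission, expressed as auto-fluorescence equivalency to triamterene.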

[15] = qHTS assay to test for compound auto fluorescence at 535 nm (green) in HepG2 cell free culture (AID 720686)
[16] = target: Glucocorticoid receptor (Homo sapiens) (UniProt P04150); experiment: qHTS assay to identify small molecule agonists of the glucocorticoid receptor (GR) signaling pathway (AID 720691; active = well fitted activation curve with a large enough effect in the signal ratio in the repeat runs, not every such curve was filed as active; inconclusive = weak or mixed curves, or effect the other way; inactive = no such curve, though single readings can be large or run the other way; the % refers to the signal ratio; also: potency is read from the fitted curve at half-maximal effect)
Chain of Glucocorticoid receptor (Homo sapiens) (P04150 whole entry, looked up): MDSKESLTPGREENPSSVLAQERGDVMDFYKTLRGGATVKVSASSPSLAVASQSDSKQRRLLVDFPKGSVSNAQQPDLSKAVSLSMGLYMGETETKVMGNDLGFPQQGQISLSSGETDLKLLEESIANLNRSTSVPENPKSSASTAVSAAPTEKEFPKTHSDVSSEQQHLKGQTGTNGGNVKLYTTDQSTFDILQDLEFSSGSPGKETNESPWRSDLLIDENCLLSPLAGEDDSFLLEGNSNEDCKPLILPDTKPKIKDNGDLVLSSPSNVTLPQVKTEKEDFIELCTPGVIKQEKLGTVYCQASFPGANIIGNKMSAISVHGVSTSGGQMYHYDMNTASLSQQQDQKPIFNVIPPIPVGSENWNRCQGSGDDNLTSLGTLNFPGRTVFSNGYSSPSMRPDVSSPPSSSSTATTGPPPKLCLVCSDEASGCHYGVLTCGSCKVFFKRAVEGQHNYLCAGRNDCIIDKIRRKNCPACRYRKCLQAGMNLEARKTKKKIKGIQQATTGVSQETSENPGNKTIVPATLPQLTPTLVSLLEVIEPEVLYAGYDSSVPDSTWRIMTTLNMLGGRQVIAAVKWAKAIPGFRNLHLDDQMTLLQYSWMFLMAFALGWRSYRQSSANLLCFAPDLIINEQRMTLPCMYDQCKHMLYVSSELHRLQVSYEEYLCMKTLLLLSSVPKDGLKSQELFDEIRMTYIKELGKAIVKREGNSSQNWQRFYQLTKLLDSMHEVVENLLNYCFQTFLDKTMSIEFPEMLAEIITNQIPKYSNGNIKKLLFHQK
Procedure, shortened: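 Reporter read-out: fluorescence intensity following 2 h room-temperature LiveBLAzer B/G FRET substrate loading. Prior step: GR-bla HeLa cells held 4 h, then treated 18 h at 37 C.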

[17] = target: Glucocorticoid receptor (Homo sapiens) (UniProt P04150); experiment: qHTS assay to identify small molecule antagonists of the glucocorticoid receptor (GR) signaling pathway (AID 720692; active = well fitted inhibition curve with a large enough effect in the signal ratio in the repeat runs, not every such curve was filed as active; inconclusive = weak or mixed curves, or effect the other way; inactive = no such curve, though single readings can be large or run the other way; the % refers to the signal ratio)
Procedure, shortened: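 Dexamethasone (5 nM final) stimulated a stably integrated GRE-beta-lactamase reporter in HeLa cells during 18 h co-incubation with compounds; signal was quantified as fluorescence intensity of B/G FRET substrate after 2 h.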

[18] = qHTS assay to test for compound auto fluorescence at 460 nm (blue) in HepG2 cells (AID 720687)
Procedure, shortened: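 Blue-channel autofluorescence (Ex/Em 405/460 nm, triamterene-equivalent) was measured after 1 hr compound exposure at 37 C, 5% CO2. Cells were HepG2, plated overnight at 37 C in MEM plus 10% FBS.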

Measured: Potency

Cc1ccc(N)cc1[N+](=O)[O-]
not listed: [18]
inactive: all other assays above

CN(C)C(=O)C(CCN1CCC(O)(c2ccc(Cl)cc2)CC1)(c1ccccc1)c1ccccc1
not listed: [2] | [4] | [17]
inactive: all other assays above

CC(C)=CC(=O)O
not listed: [16] | [17]
inactive: all other assays above

Nc1cc(N)cc(C(=O)O)c1
inactive: all assays above

NC(=O)c1c(Cl)cccc1Cl
not listed: [4] | [16] | [17]
inactive: all other assays above

CCN(CC)C(=O)c1ccc(O)c(OC)c1
not listed: [5]
inactive: all other assays above

CC(C)CCCC(C)CCCC(C)CCCCC(C)CCCC(C)CCCC(C)C (stereo not given)
not listed: [4] | [17] | [18]
inactive: all other assays above

C(=C(c1ccccc1)c1ccccc1)c1ccccc1
active: [4] 30.6 µM
not listed: [18]
inactive: all other assays above

CCCC(=O)O[C@]1(C(=O)CCl)[C@@H](C)C[C@H]2[C@@H]3CCC4=CC(=O)C=C[C@]4(C)[C@@]3(F)C(=O)C[C@@]21C
active: [4] 23.7 µM | [16] 0.0239 µM [inconclusive]
not listed: [17]
inactive: all other assays above

CCCOc1ccccc1-c1nc2n[nH]nc2c(=O)[nH]1
not listed: [4]
inactive: all other assays above

Cn1cnc2c(=O)[nH]c(N)nc21
not listed: [4] | [5] | [16] | [17]
inactive: all other assays above

CC(=O)O[C@H](CC(=O)[O-])C[N+](C)(C)C
not listed: [2]
inactive: all other assays above
